62 compounds from PubChem BioAssay AID1259343 (VanderVen Lab, College of Veterinary Medicine, Cornell …, 2017) can be followed below.

Hit rate of the full screen: of about 6,200 compounds, about 2,900 (47%) were called active. Cut-off read from the data, not from the text of the source: active = inhibition above about 50%; inactive = the rest. The set was probably picked from earlier hits. This is one part of the list.

For orientation: inhibition means the change of the read-out against control, counted positive when it falls.

The test is described as follows: Mycobacterium tuberculosis growth inhibition, primary screen (AID 1259343). As to conditions: inhibition: at 10 µM, hits give high values; outcome: 10 uM.
As for `c1csc(CCNc2ncnc3sc4c(c23)CCC4)c1`, the inhibition was -1.33% (inactive). Under `Cc1nc(-n2nc(-c3cccs3)cc2NC(=O)C2CC2)[nH]c(=O)c1C` stands -19.4% (inactive); under `CCOc1ccc2nc(CN3CCN(CC=C(C)C)C(CCO)C3)ccc2c1` (configuration not stated), “inactive”.

For the compound `CCOC(=O)C1=C(C)N=c2s/c(=C/c3cccc([N+](=O)[O-])c3)c(=O)n2C1c1ccccc1F` (configuration not stated), the inhibition is -21.3% (inactive). For `CC(C)NC(=O)CC1(C(=O)Nc2ccc(-c3ccccc3)cc2)CCCC1` the value was 91.1% (active). Under `Cc1ccc(-c2nc(CN3CCc4ccccc4C3)co2)c(C)c1` stands 27.7% (inactive); under `CSc1ccc(Cn2c(C)c(C(=O)NCc3cccc([N+](=O)[O-])c3)sc2=O)cc1`, 24.4% (inactive). Consider `Nc1cc(S(=O)(=O)Nc2ccc(Br)cc2)ccc1Cl`, for which the inhibition is 30% (inactive). For `CC(NC(=O)C=Cc1cccs1)C1CC2CCC1C2` (configuration not stated), the inhibition is 36.7% (inactive). Under `CCCCCCC(C)=NNc1ccc([N+](=O)[O-])cc1` stands 98.5% (active); under `CCOC(=O)c1c(NC(=O)CCl)sc(C(=O)OC)c1CC(=O)OC`, -17.1% (inactive). Under `CN(C)c1cccc(Nc2nccc3c2cc(-c2ccsc2)n3C)c1` stands 63.8% (active).

Consider `COC(=O)c1ccc(F)c(NS(=O)(=O)c2ccc(Cl)c(C(F)(F)F)c2)c1`, for which the inhibition was 41.9% (inactive). For `CC(CCc1ccccc1)NC(=O)c1cc(Cl)ccn1` (configuration not stated) the value was 43.1% (inactive); for `FC(F)(F)c1ccccc1Oc1ccc2c(C3CC3)noc2n1`, 92.9% (active).

For `CC1(C)CN=c2s/c(=C\c3ccc(Cl)cc3)c(=O)n2C1`, the inhibition is 31.2% (inactive). For `CN(C)CC/C=C1\c2ccccc2Sc2ccc(Cl)cc21` the value was 90.1% (active); for `CN(CC(N)=O)S(=O)(=O)c1cc2cc(Cl)ccc2s1`, 90.5% (active); for `CN(Cc1ccc(Cl)s1)S(=O)(=O)c1ccc(Cl)cc1`, 73.6% (active). For `CCN(CC)C(=O)N1CCN(c2ccc(Nc3ccnc4cc5ccccc5cc34)cc2)CC1` the value was -24.5% (inactive).

Take `O=[N+]([O-])c1ccc(N2CCCCC2)cc1`: the inhibition was 48.6% (inactive).

Turning to `O=C(c1ccc(Cl)cc1)c1c(O)cc(-c2ccc(Cl)cc2)oc1=O`, the inhibition is 84% (active). For `CN(C(=O)c1cc(Cl)sc1Cl)c1ccc(-c2onc3c2CCc2ccccc2-3)cc1` the value was 35.5% (inactive). For `O=C(/C=C/c1ccccc1)c1ccc(O)cc1O`, the inhibition was 96.2% (active). Regarding `Cc1ccc(C(O)c2ncc(-c3ccc(Cl)cc3)[nH]2)cc1` (configuration not stated), the inhibition is 36.3% (inactive). For `S=C(NCC1COc2ccccc2O1)NC1CC2CCC1C2` (configuration not stated) the value was -18.9% (inactive); for `COc1ccc(C(=O)N2CCC(C(=O)Nc3cccc(-c4cccc(Cl)c4)c3)CC2)o1`, 70.5% (active).

Turning to `Cc1ccc(NC(=O)c2ncoc2C(C)C)cc1Br`, the inhibition was 40.1% (inactive). Under `CCCCNC(=O)CSc1nnc(-c2ccc(OCC)cc2)o1` stands 81.2% (active); under `O=S(=O)(Nc1ccc(Cl)cc1)c1ccc(F)c(F)c1F`, 95.7% (active); under `Cc1cc(NC(=O)c2cc(CC(C)C)on2)no1`, 47.4% (inactive).

As to `Cc1c(C(=O)NCc2ccc(Cl)c(Cl)c2)sc(=O)n1Cc1ccc(F)cc1`, the inhibition was 17.9% (inactive).

In the case of `CNC(=S)Nc1ccc(N2CCOCC2)cc1`, the inhibition is 101% (active). As for `CC(C)(C)c1ccccc1NS(=O)(=O)c1ccc(Cl)s1`, the inhibition was 23.7% (inactive). Under `O=c1ccc([N+](=O)[O-])ccc1Nc1ccccn1` stands 82.3% (active); under `O=C1CCC(=O)N1c1ccc(-c2nc3sc4c(c3c(=O)o2)CCC4)cc1`, -4.37% (inactive); under `OCc1cn(-c2ccccc2)nc1-c1cc2ccccc2o1`, 74.7% (active).

For `FC(F)(F)c1ccccc1CCNc1nncc(-c2ccccc2)n1`, the inhibition is -20% (inactive). Under `Brc1ccc(Cc2nnnn2CCn2cccn2)cc1` stands 25.9% (inactive); under `Cc1cccc(OCC(O)Cn2cnc3ccc(Cl)cc3c2=O)c1` (configuration not stated), 86.5% (active); under `Fc1ccccc1NC(=S)NCC1COc2ccccc2O1` (configuration not stated), 11.1% (inactive). For `Fc1cccc(NCCc2ccc(-n3cccn3)cc2)n1` the value was 67.5% (active); for `COc1ccc(F)c(CN2CCCC(CO)(Cc3cccc(Cl)c3)C2)c1` (configuration not stated), 31% (inactive). For `C=CCOc1cccc(C2c3c(oc4ccc(C)cc4c3=O)C(=O)N2c2nccs2)c1` (configuration not stated) the value was 1.57% (inactive).

For the compound `CC1CCN(Cc2ncc(-c3ccccc3)o2)C2CCCCC12` (configuration not stated), the inhibition is 72.5% (active). For `O=C(Nc1ccc(Oc2ccccc2F)cc1)C1CCN(C(=O)C#Cc2ccccc2)CC1` the value was 89.6% (active); for `O=C(Nc1ccc2c(c1)CN(Cc1ccc(-n3cccn3)cc1)CC2)c1ccccn1`, “inactive”; for `CC(C)c1cc(NCCN(C)C)n2ncc(-c3ccccc3)c2n1`, -10.7% (inactive). For `CCCCC/C=C\C/C=C\C/C=C\CCCCC(=O)N1CCN(Cc2cc(=O)c(OCc3cccc(F)c3)co2)CC1` the value was 16.1% (inactive); for `Cc1ccc(CSc2nc(CC(=O)NC3CCCCC3)cs2)cc1`, 81.7% (active). As to `Cc1ccc(COc2ccc(/C=N\NC(=O)CN3CCCCC3)cc2)cc1`, the inhibition was 83.3% (active).

Turning to `COc1cccc(-c2cnnc(N3CCC(OCc4ccccc4)CC3)n2)c1`, the inhibition was 30.1% (inactive). Under `O=C(NCc1ccc(F)cc1)c1c(O)nc2sccn2c1=O` stands 59.5% (active); under `CC(=NNC(=O)COc1ccc(F)cc1)c1ccc2c(c1)Nc1ccccc1S2`, 16% (inactive).

Turning to `CCN(CCS(=O)(=O)c1cc(Cl)ccc1Cl)CC(=O)NC(C)C`, the inhibition is -1.76% (inactive).

In the case of `O=c1[nH]cnc2c1nnn2-c1ccc(OC(F)(F)F)cc1`, the inhibition is 49.2% (inactive). On to `Cc1cc(/C=C/c2ccc3cc(N(C)C)ccc3[n+]2C)c(C)n1-c1ccccc1`, for which the inhibition was 48.1% (inactive). With `O=C1CC(c2ccc(Br)s2)c2cnn(C3CCCC3)c2N1` (configuration not stated), the inhibition was 31.2% (inactive). Under `CCOC(=O)c1nn(-c2ccc(C)cc2)c(=O)cc1N1CCN(c2ccccc2OC)CC1` stands 38.5% (inactive); under `CC(=O)c1ccc(C(=O)Nc2sc3c(c2-c2nc4ccccc4s2)CCN(C)C3)cc1`, 83.8% (active); under `CCOc1cc(C(=O)Nc2cc(C)nn2-c2nc(C)c(CC)c(=O)[nH]2)cc(OCC)c1OCC`, -22.4% (inactive). For `CCn1cc(NC(=O)c2cc3ccc(C(C)(C)C)cc3[nH]2)ccc1=O` the value was -0.51% (inactive).
